# Laboratory results: PubChem BioAssay (EPA / NIEHS)
# “And” between values parts separate entries of the source, which are not always exact repeats. Equal entries are not always repeated. Records with an inconclusive call do not appear. Some structures have more than one record in an assay (separate samples or runs), and their calls can disagree. The source made the active and inactive calls. The calls were made as follows, unless noted: active = hit-call score of the fitted dose curve at least 0.9, where 1 is the maximum; inconclusive = response in the unintended direction; inactive = score below 0.9.
# Columns and labels:
# [1] = read-out: Thyroid Hormone Responsive (THRSP), THRSP (gene 7069); experiment: LTEA_HepaRG_THRSP: Life Technologies and Expression Analysis (LTEA) Assay for Thyroid Hormone Responsive (THRSP) using HepaRG (AID 2283536; active = hit-call score of the fitted dose curve at least 0.9, where 1 is the maximum; inactive = score below 0.9); settings: mRNA level, 48 h; actives raise or lower the signal
# How it was run: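 THRSP transcript quantified by Fluidigm qRT-PCR against three housekeeping genes after 48 h chemical exposure of HepaRG cells in serum-free induction medium; eight-point half-log series, top 100 uM, 0.5% DMSO vehicle, duplicate wells.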
# [2] = read-out: Cellular tumor antigen p53 (Homo sapiens) (UniProt P04637); experiment: LTEA_HepaRG_TP53: Life Technologies and Expression Analysis (LTEA) Assay for Tumor Protein P53 (TP53) using HepaRG (AID 2283537; active = hit-call score of the fitted dose curve at least 0.9, where 1 is the maximum; inactive = score below 0.9); settings: mRNA level, 48 h; actives raise or lower the signal
# How it was run: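 Read-out is TP53 transcript level by microfluidic qRT-PCR, normalised to three housekeeping genes and fitted bidirectionally against DMSO. Human HepaRG cells received compounds for 48 h, highest concentration 100 uM.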
# [3] = read-out: UDP glucuronosyltransferase (UGT1A1), UGT1A1 (gene 54658); experiment: LTEA_HepaRG_UGT1A1: Life Technologies and Expression Analysis (LTEA) Assay for UDP glucuronosyltransferase (UGT1A1) using HepaRG (AID 2283538; active = hit-call score of the fitted dose curve at least 0.9, where 1 is the maximum; inactive = score below 0.9); settings: mRNA level, 48 h; actives raise or lower the signal
# How it was run: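 mRNA induction or loss of UGT1A1, by TaqMan qRT-PCR, in duplicate HepaRG wells after 48 h exposure to half-log dilutions topping at 100 uM; DMSO (0.5%) served as baseline.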
# [4] = read-out: UDP glucuronosyltransferase (UGT1A6), UGT1A6 (gene 54578); experiment: LTEA_HepaRG_UGT1A6: Life Technologies and Expression Analysis (LTEA) Assay for UDP glucuronosyltransferase (UGT1A6) using HepaRG (AID 2283539; active = hit-call score of the fitted dose curve at least 0.9, where 1 is the maximum; inactive = score below 0.9); settings: mRNA level, 48 h; actives raise or lower the signal
# How it was run: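 HepaRG, 48 h post-plating switch to serum-free induction medium; chemical 48 h, 100 uM top, half-log x8, duplicate, 0.5% DMSO. Phenobarbital 1mM induction control. UGT1A6 mRNA by TaqMan qRT-PCR; gain/loss fit vs DMSO.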
# [5] = read-out: X-box binding protein 1 (XBP1), XBP1 (gene 7494); experiment: LTEA_HepaRG_XBP1: Life Technologies and Expression Analysis (LTEA) Assay for X-box binding protein 1 (XBP1) using HepaRG (AID 2283540; active = hit-call score of the fitted dose curve at least 0.9, where 1 is the maximum; inactive = score below 0.9); settings: mRNA level, 48 h; actives raise or lower the signal
# How it was run: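 Transcript levels of XBP1, measured by qRT-PCR and normalised to three housekeeping genes, were fitted bidirectionally relative to 0.5% DMSO controls. Human HepaRG cells received eight-point half-log dilutions from 100 uM for 48 h.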
# [6] = LTEA_HepaRG_LDH_cytotoxicity: Cytotoxicity Assessment in the Life Technologies and Expression Analysis (LTEA) Assay (AID 2283563);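 as to AC50: LDH activity released into spent culture medium as a marker of cell death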
# How it was run: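 Cells were thawed and plated for 48 h. Medium was then replaced with serum-free induction medium. Chemicals (8 half-log points, maximum 100 uM, 0.5% DMSO) were added in duplicate for 48 h, after which spent medium was assayed for LDH.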
# [7] = ATG_XTT_Cytotoxicity: Cytotoxicity Assessment in the Attagene TRANS-FACTORIAL HepG2 Assay (AID 2283584);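 as to AC50: cells exposed to compound for 24 h before reading; active means loss of viability signal versus DMSO baseline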
# How it was run: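 Cells: human HepG2, transiently transfected with MRTU reporter constructs. Exposure 24 h. Readout: XTT, cell number. Baseline/neg ctrl DMSO; loss-of-signal scored.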
# [8] = TOX21_p53_BLA_p2_viability: Viability Assessment in the Tox21 HCT-116 p53 Agonism Beta-lactamase Assay, Phase 2 (AID 2283591);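 also: compound exposure lasted 16 h at 37 °C; actives lower the ATP signal meaning cytotoxicity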
# How it was run: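 Cytotoxicity readout: CellTiter-Glo ATP luminescence, 30 min at room temperature, after the beta-lactamase read. Cells were HCT116 exposed 16 h at 37C to compounds pin-transferred at 217-fold dilution from DMSO stocks.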
# [9] = biological target: Cellular tumor antigen p53 (Homo sapiens) (UniProt P04637); experiment: TOX21_p53_BLA_p2_ratio: Tox21 HCT-116 p53 Agonism Beta-lactamase Assay, Ratio, Phase 2 (AID 2283592)
# How it was run: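 Plated HCT116 p53-bla cells (4000/well) received compound after 5 h, then 16 h at 37C/5% CO2. CCF4-AM added, 2 h RT. Ratio of 460 to 530 nm emission taken as the p53 reporter signal.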
# [10] = TOX21_p53_BLA_p3_viability: Viability Assessment in the Tox21 HCT-116 p53 Agonism Beta-lactamase Assay, Phase 3 (AID 2283593);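 also: cells exposed to compound for 16 h before reading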
# How it was run: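 Cellular ATP was quantified by CellTiter-Glo luminescence, read after 30 min at room temperature. Beforehand, HCT116 cells (4000/well) received compound 5 h post-seeding, 217-fold diluted from DMSO, then incubated 16 h at 37C.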
# Cellular tumor antigen p53 (Homo sapiens), sequence (P04637 whole entry, looked up): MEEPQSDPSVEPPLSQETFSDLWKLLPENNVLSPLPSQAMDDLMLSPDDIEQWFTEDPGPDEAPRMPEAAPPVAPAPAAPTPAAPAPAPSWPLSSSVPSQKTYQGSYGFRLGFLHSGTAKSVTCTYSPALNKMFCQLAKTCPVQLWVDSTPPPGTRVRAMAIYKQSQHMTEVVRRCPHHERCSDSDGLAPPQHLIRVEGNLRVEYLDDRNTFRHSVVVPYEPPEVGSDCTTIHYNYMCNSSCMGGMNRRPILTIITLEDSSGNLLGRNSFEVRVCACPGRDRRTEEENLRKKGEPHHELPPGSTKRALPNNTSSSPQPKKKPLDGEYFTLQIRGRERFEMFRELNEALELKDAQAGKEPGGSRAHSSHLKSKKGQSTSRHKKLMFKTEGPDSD
smiles,measurement,setting,value
CCCCCCCCCC[N+](C)(C)CCCCCCCCCC,AC50,[1],24.5 µM (active)
same,outcome,[2],inactive
same,outcome,[3],inactive
same,AC50,[4],50 µM (active)
same,outcome,[5],inactive
same,AC50,[6],36.6 µM (active)
same,AC50,[7],18.5 µM (active)
same,AC50,[8],36.4 µM (active) and 33.1 µM (active)
same,AC50,[9],65.1 µM (active) and 39.6 µM (active)
same,AC50,[10],64 µM (active) and 27.4 µM (active)
O=C(NC(=O)c1c(F)cccc1F)Nc1cc(Cl)c(OC(F)(F)C(F)F)c(Cl)c1,AC50,[1],9.92 µM (active)
same,outcome,[2],inactive
same,outcome,[3],inactive
same,outcome,[4],inactive
same,outcome,[6],inactive
same,outcome,[7],inactive
same,outcome,[8],inactive
same,outcome,[9],inactive
same,outcome,[10],inactive
CCCCCCOC(=O)c1ccccc1C(=O)OCCCCCC,outcome,[1],inactive
same,outcome,[2],inactive
same,AC50,[3],62 µM (active)
same,outcome,[4],inactive
same,outcome,[5],inactive
same,outcome,[6],inactive
same,outcome,[7],inactive
same,outcome,[10],inactive
O=C(O)C(F)(F)C(F)(F)C(F)(F)C(F)(F)C(F)(F)C(F)(F)C(F)(F)C(F)(F)C(F)(F)F,AC50,[1],15.6 µM (active)
same,AC50,[3],36.2 µM (active)
same,AC50,[4],38.6 µM (active)
same,outcome,[5],inactive
same,AC50,[6],63.4 µM (active)
same,outcome,[7],inactive
same,outcome,[8],inactive
same,outcome,[9],inactive
same,outcome,[10],inactive
CCOCCOC(C)=O,outcome,[2],inactive
same,outcome,[3],inactive
same,outcome,[4],inactive
same,outcome,[5],inactive
same,outcome,[6],inactive
same,outcome,[7],inactive
same,outcome,[8],inactive
same,outcome,[9],inactive
same,outcome,[10],inactive
Cc1ccc(O)c(C)c1,outcome,[1],inactive
same,outcome,[2],inactive
same,outcome,[3],inactive
same,outcome,[4],inactive
same,outcome,[6],inactive
same,outcome,[8],inactive
same,outcome,[9],inactive
same,outcome,[10],inactive
C=CC(=O)NCNC(=O)C=C,outcome,[2],inactive
same,outcome,[3],inactive
same,outcome,[4],inactive
same,outcome,[5],inactive
same,outcome,[6],inactive
same,outcome,[7],inactive
same,outcome,[8],inactive
same,outcome,[10],inactive
CO/C=C(/C(=O)OC)c1ccccc1COc1cccc(C(F)(F)F)n1,AC50,[1],7.31 µM (active)
same,AC50,[2],10.1 µM (active)
same,AC50,[3],20.5 µM (active)
same,AC50,[4],22.2 µM (active)
same,AC50,[6],21.2 µM (active)
same,outcome,[7],inactive
same,outcome,[8],inactive
same,AC50,[9],2.77 µM (active)
same,outcome,[10],inactive
COc1ccc(O)c(C(C)(C)C)c1,outcome,[2],inactive
same,outcome,[3],inactive
same,outcome,[4],inactive
same,outcome,[5],inactive
same,outcome,[6],inactive
same,outcome,[7],inactive
same,outcome,[9],inactive
same,outcome,[10],inactive
ClC1=C(Cl)[C@]2(Cl)[C@@H]3[C@H]4C[C@H]([C@@H]5O[C@H]45)[C@@H]3[C@@]1(Cl)C2(Cl)Cl,AC50,[1],93 µM (active)
same,outcome,[2],inactive
same,AC50,[3],2.04 µM (active)
same,outcome,[4],inactive
same,outcome,[6],inactive
same,outcome,[8],inactive
same,outcome,[10],inactive
Cc1ccccc1CO[C@@H]1C[C@@]2(C(C)C)CC[C@]1(C)O2,AC50,[1],71.7 µM (active)
same,AC50,[3],14.9 µM (active)
same,outcome,[4],inactive
same,outcome,[6],inactive
CCSC(=O)N(CC)C1CCCCC1,outcome,[1],inactive
same,outcome,[3],inactive
same,outcome,[4],inactive
same,outcome,[6],inactive
COS(=O)(=O)OC,outcome,[1],inactive
same,outcome,[2],inactive
same,outcome,[3],inactive
same,outcome,[4],inactive
same,outcome,[6],inactive
same,outcome,[8],inactive
same,outcome,[9],inactive
same,outcome,[10],inactive
CCC(C)(c1ccc(O)cc1)c1ccc(O)cc1,AC50,[1],87.3 µM (active)
same,outcome,[2],inactive
same,outcome,[3],inactive
same,outcome,[4],inactive
same,outcome,[6],inactive
same,outcome,[7],inactive
same,outcome,[8],inactive
same,AC50,[9],87.1 µM (active) and 71 µM (active)
same,outcome,[10],inactive
CCC(=O)O[C@H]1CC[C@H]2[C@@H]3CCC4=CC(=O)CC[C@]4(C)[C@H]3CC[C@]12C,outcome,[1],inactive
same,outcome,[2],inactive
same,AC50,[3],5.32 µM (active)
same,outcome,[4],inactive
same,outcome,[5],inactive
same,outcome,[6],inactive
same,outcome,[7],inactive
same,AC50,[8],70.4 µM (active)
same,outcome,[8],inactive
same,AC50,[9],87.7 µM (active)
same,outcome,[9],inactive
same,AC50,[10],82 µM (active)
same,outcome,[10],inactive
Cc1cccc(C)c1N,outcome,[2],inactive
same,outcome,[3],inactive
same,outcome,[4],inactive
same,outcome,[5],inactive
same,outcome,[6],inactive
same,outcome,[7],inactive
same,outcome,[9],inactive
